The source of these data is PubChem BioAssay.

Active and inactive are the calls of the source. Unless noted, no rule for the calls is given here.

Test [1] can be described thus: compounds binding Alexa647 anti-His antibody – biochemical, small-molecule microarray, 635 nm fluorescence, artefact control for SMM control protein annotation, primary screen (AID 1128).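 Also: score merges feature fluorescence with signal-to-noise for each printed compound spot.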 The conditions noted are these: higher = more signal.
The subject of test [2] is Human papillomavirus type 1a E7 protein (residues 1-88). Description: HPV1a E7 small-molecule binders, primary screen, biochemical, small-molecule microarray, residues 1-88, 635 nm (AID 1129). The conditions noted are these: small-molecule microarray binding, fluorescence 635 nm; higher = more signal.
Test [3] concerns the target Focal adhesion kinase 1 (Homo sapiens) (UniProt Q05397). The experiment in a line: PTK2 protein binding on printed compound slides – biochemical, small-molecule microarray, 635/667 nm fluorescence, BSA, DTT, primary screen (AID 1130).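 Also: composite of spot emission at 667 nm and signal to noise over triplicate slides.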 The conditions noted are these: 635 nm fluorescence, higher = more signal.
For test [4], the system named is Fibrinogen (Alexa647-labelled). Description: Alexa647-fibrinogen binding to printed small molecules – biochemical, small-molecule microarray, 635/667 nm fluorescence, artefact control for SMM control-protein annotation, profiling panel (AID 1131).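 Also: z-score merges 667 nm fluorescence with per-spot signal-to-noise over triplicate slides.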 The conditions noted are these: fibrinogen-A647 binding fluorescence, higher = more signal.
Test [5] addresses Follistatin (Homo sapiens) (UniProt P19883). Description: FST protein binding to printed compounds – biochemical, small-molecule microarray, 635/667 nm fluorescence, primary screen (AID 1132). The conditions noted are these: 635 nm fluorescence, higher = more signal.
In test [6] the target is Fibroblast growth factor 2 (Homo sapiens) (UniProt P09038). The experiment in a line: basic fibroblast growth factor binding to printed compounds – biochemical, small-molecule microarray, 635/667 nm fluorescence, primary screen (AID 1133). The conditions noted are these: FGF2, fluorescence 635/667, higher = more signal.
Chain of Fibroblast growth factor 2 (Homo sapiens) (P09038 whole entry, looked up): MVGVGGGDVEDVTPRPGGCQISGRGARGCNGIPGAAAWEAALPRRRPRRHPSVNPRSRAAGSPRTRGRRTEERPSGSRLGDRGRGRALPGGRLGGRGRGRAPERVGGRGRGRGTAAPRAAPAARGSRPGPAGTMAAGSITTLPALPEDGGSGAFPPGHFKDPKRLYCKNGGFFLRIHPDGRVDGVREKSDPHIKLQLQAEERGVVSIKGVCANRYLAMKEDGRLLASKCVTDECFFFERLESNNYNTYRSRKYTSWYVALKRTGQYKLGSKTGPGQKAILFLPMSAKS
Test [7] in a line: JC-1 mitochondrial potential readout, lung cancer cells – cell-based, A549, JC-1 fluorescence, basal, 24 h, 100 nL, profiling panel (AID 1138).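 Also: A549 lung adenocarcinoma cells under basal conditions with no added stimulus; test concentration not given here.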 The conditions noted are these: higher = more signal.
In a further test the test system is Lefty1. The experiment in a line: Lefty1 protein binding to printed compounds – biochemical, small-molecule microarray, 635/667 nm fluorescence, primary screen (AID 1139). The conditions noted are these: fluorescence 635/667, higher = more signal.
Test [8] concerns wheat germ agglutinin (Triticum aestivum), Alexa647-labelled. The experiment in a line: Alexa647-WGA lectin binding to printed small molecules – biochemical, small-molecule microarray, 635/667 nm fluorescence, artefact control for SMM control-protein annotation, profiling panel (AID 1140).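 Also: score merges 667 nm feature emission with signal to noise over triplicate slides.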 The conditions noted are these: WGA-A647 binding, 635 nm fluorescence, higher = more signal.

Test [9] deals with Luciferin 4-monooxygenase (Photinus pyralis) (UniProt P08659). Description: inhibition of purified Photinus pyralis luciferase – biochemical, luminescence, purified enzyme, 2006 set, primary screen (AID 1141).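 Also: cell-free assay with purified firefly luciferase at 100 ng per well in PBS; test concentration not given here.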 The conditions noted are these: purified firefly luciferase, SteadyGlo luminescence, 30 min; higher = more signal, called active from +8 up or from −8 down.
Chain of Luciferin 4-monooxygenase (Photinus pyralis) (P08659 whole entry, looked up): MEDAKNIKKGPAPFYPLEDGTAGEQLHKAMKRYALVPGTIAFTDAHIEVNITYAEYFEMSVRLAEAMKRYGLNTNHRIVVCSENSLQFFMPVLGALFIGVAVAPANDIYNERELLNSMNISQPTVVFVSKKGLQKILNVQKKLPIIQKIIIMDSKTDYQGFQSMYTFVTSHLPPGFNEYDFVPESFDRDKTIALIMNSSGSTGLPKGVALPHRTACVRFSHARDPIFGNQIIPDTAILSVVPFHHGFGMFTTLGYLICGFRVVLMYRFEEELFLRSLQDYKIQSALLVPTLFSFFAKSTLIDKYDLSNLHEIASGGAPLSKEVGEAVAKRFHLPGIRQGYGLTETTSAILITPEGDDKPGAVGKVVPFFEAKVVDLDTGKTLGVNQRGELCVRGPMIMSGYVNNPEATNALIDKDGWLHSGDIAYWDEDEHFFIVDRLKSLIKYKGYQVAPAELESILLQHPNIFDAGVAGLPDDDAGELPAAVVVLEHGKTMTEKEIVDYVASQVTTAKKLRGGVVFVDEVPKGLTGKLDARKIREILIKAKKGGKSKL
In test [10] the test system is Wnt5a (protein binding on small-molecule microarray). The experiment in a line: small molecules binding Wnt5a protein – biophysical, small-molecule microarray, 635/667 nm fluorescence, primary screen (AID 1142).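 Also: fluorescence read at 667 nm with signal to noise per printed feature.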 The conditions noted are these: 635 nm fluorescence, higher = more signal.
Test [11] is described as follows: ATP-based viability of Huh7 replicon cells – cell-based, CellTiter-Glo luminescence, basal, 48 h, cytotoxicity control for HCV replication inhibitor project, primary screen (AID 1143).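 Also: Huh7 hepatoma cells carrying a hepatitis C replication reporter with no stimulus; test concentration not given here.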 The conditions noted are these: higher = more signal, called active from +8 up or from −8 down.
Test [12] can be described thus: Pseudomonas biofilm growth suppression – PAO1 strain, BacTiter-Glo luminescence, LB-PBS, primary screen (AID 1144). The conditions noted are these: P. aeruginosa PAO1 biofilm, 12 h, higher = more signal.
Test [13] in a line: basal CRE-LacZ reporter activity in PC12 – cell-based, unstimulated, primary screen (AID 1145). The conditions noted are these: no forskolin, luminescence, 4.5 h, higher = more signal, called active from +8 up or from −8 down.
A short description of test [14]: forskolin-driven CRE-LacZ activity in PC12 – cell-based, CRE-LacZ reporter, forskolin-stimulated, primary screen (AID 1146).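 Also: PC12 cells with 6xCRE LacZ reporter stimulated by forskolin 10 µM; beta-galactosidase reporter signal reflecting CREB driven transcription.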 The conditions noted are these: luminescence, 4.5 h, higher = more signal, called active from +8 up or from −8 down.
Test [15] addresses Streptavidin (Streptomyces avidinii) (UniProt P22629). The experiment in a line: compounds binding control protein streptavidin – biophysical, small-molecule microarray, 635/667 nm fluorescence, artefact control for SMM compound annotation, primary screen (AID 1147).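 Also: signal reflects streptavidin binding to arrayed compounds as a control protein.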 The conditions noted are these: higher = more signal.
Test [16] in a line: probe aInhba binding on compound microarray – biochemical, small-molecule microarray, 635/667 nm fluorescence, primary screen (AID 1148).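 Also: score merges 667nm spot fluorescence with signal-to-noise for antibody binding to printed compounds.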 The conditions noted are these: higher = more signal.
The target in test [17] is Torsin-1A (Homo sapiens) (UniProt O14656). The experiment in a line: TOR1A wild-type binding on microarray – cell lysate, small-molecule microarray, lysate, 635/667 nm, primary screen (AID 1149). The conditions noted are these: COS7 hTOR1A-WT lysate, 635 nm fluorescence, higher = more signal.
Chain of Torsin-1A (Homo sapiens) (O14656 whole entry, looked up): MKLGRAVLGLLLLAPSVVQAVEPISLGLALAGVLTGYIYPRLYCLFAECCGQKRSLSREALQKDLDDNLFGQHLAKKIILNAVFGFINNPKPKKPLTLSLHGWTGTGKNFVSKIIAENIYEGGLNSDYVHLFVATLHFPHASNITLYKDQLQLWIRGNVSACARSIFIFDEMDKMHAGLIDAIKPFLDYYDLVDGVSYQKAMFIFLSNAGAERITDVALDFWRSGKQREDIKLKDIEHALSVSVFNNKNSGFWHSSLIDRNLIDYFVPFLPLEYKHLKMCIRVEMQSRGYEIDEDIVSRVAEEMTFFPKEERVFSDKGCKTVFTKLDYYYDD
Test [18] shares this target. The experiment in a line: torsin A mutant lysate binding on microarrays – cell lysate, small-molecule microarray, COS7 lysate, 635/667 nm fluorescence, primary screen (AID 1150).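 Also: score pools 667 nm emission and signal to noise measuring lysate protein binding.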 The conditions noted are these: COS7 hTOR1A mutant lysate, 635 nm fluorescence, higher = more signal.
In test [19] the test system is Sonic hedgehog protein (Shh). Description: Sonic hedgehog microarray binding compounds – biochemical, small-molecule microarray, 635/667 nm fluorescence, primary screen (AID 1151).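 Also: Shh protein binding to compounds spotted on small-molecule microarray slides; score combines spot fluorescence intensity with signal-to-noise across triplicate slides.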 The conditions noted are these: 635 nm fluorescence, higher = more signal.

Chain of Follistatin (Homo sapiens) (P19883 whole entry, looked up): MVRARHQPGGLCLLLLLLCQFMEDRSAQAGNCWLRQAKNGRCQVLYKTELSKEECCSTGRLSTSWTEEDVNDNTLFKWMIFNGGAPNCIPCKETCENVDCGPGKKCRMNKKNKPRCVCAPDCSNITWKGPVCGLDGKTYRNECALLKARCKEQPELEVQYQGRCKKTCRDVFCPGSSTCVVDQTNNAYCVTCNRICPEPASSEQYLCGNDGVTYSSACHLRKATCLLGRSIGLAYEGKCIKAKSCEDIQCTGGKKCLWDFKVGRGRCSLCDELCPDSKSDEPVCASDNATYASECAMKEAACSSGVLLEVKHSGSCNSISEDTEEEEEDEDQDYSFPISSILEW
Chain of Focal adhesion kinase 1 (Homo sapiens) (Q05397 whole entry, looked up): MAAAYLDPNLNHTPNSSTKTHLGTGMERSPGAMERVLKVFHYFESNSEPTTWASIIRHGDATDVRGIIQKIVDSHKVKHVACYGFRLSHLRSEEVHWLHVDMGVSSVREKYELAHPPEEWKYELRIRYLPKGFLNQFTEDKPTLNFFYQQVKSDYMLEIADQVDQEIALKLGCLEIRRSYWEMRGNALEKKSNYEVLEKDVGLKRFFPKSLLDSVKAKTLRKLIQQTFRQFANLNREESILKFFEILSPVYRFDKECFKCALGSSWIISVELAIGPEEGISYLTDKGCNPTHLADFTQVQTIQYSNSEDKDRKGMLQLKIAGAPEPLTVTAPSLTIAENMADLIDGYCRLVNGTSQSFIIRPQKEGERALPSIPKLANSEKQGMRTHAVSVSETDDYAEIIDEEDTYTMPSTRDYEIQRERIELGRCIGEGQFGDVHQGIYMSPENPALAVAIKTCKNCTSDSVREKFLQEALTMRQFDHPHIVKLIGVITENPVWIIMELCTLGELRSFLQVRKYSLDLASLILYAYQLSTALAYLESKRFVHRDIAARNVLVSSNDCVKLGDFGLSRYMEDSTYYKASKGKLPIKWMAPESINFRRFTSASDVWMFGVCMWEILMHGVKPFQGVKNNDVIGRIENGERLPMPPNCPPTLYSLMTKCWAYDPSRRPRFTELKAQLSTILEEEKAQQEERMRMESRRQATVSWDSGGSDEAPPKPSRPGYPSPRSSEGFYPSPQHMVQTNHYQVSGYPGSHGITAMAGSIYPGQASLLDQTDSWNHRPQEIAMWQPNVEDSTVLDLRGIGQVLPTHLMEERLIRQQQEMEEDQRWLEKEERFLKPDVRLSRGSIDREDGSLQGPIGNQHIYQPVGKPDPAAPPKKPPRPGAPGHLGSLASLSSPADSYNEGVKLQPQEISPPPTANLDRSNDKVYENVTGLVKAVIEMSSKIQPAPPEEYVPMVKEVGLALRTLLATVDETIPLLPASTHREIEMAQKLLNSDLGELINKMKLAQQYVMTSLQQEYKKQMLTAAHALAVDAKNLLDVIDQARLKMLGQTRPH
Chain of Streptavidin (Streptomyces avidinii) (P22629 whole entry, looked up): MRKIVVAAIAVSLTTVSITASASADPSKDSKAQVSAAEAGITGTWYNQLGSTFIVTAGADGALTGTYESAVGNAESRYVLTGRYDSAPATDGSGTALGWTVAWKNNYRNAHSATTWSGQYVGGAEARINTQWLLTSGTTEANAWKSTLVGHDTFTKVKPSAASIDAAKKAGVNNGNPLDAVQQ

For `CCOc1cc(C(O)C2C=CC3C(=O)N(C4CCCCC4)C(=O)C3N2Nc2ccc(OC)cc2)ccc1O` (stereo not given), the composite z-score in [1] is 0.675; in [2], 1.19; in test [3] it was 0.903; in test [4], 0.705; in [5], 0.846; in test [6], -0.0785. The composite z-score in the test on Lefty1 is 0.225; in [8], 0.686; in [10] it was 0.0751; in test [15], 1.43; in test [16], 0.0808; in the test with Torsin-1A (Homo sapiens) [17] it was 0.705. Further, the composite z-score is 1.17 with Torsin-1A (Homo sapiens) [18] and -0.207 in test [19]. Also, the z-score is 0.786 in test [7]; -0.0537 (inactive) in [9]; -1.26 (inactive) in test [11]; -0.855 (inactive) in test [12]; 0.276 (inactive) in test [13]; -1.51 (inactive) in test [14].
With `COc1ccc([Si](C)(C)[C@H]2[C@H](CCn3cc([C@H](O)c4ccccc4)nn3)O[C@@]3(C(=O)N(Cc4ccc(N5CCC5=O)cc4)c4ccccc43)[C@@H]2C)cc1`, the composite z-score was 0.814 in test [1]; 0.578 in test [2]; -0.441 in test [3]; -0.116 in test [4]; 1.25 in test [5]; 1.47 in test [6]. Besides, the composite z-score in the test with Lefty1 is 1.18; in [8], 0.264; in test [10], 0.826; in [15], -0.503; in test [16], -0.128; with Torsin-1A (Homo sapiens) [17], 0.441. Also, the results for the composite z-score (with Torsin-1A (Homo sapiens) [18]; in test [19]) were 0.489 and 1.83, respectively. The z-score was 0.527 in [7]; 0.465 (inactive) in test [9]; -3.89 (inactive) in test [11]; 0.572 (inactive) in test [12]; 0.31 (inactive) in [13]; -1.05 (inactive) in test [14].
As for `Cc1ccc(S[C@]2(C(=O)NC(C)C)CC(=O)N(Cc3ccccc3C(F)(F)F)[C@@H]2c2ccc(CO)cc2I)cc1`, the composite z-score in [1] is 1.15; in test [2], -0.0732; in [3], 0.955; in test [4] it was -0.515; in test [5], 0.0697; in test [6], -0.848. The composite z-score is -1.03 in the test on Lefty1; -0.229 in [8]; -0.38 in test [10]; -0.281 in test [15]; -0.239 in test [16]; -0.93 in the test with Torsin-1A (Homo sapiens) [17]. Also, the composite z-score is -1.17 in the test with Torsin-1A (Homo sapiens) [18] and -0.181 in test [19]. The z-score was -0.279 in test [7]; 1.35 (inactive) in test [9]; -4.73 (inactive) in test [11]; -0.9 (inactive) in test [12]; -0.141 (inactive) in test [13]; 1.12 (inactive) in test [14].
As for `O=C1O[C@H](c2ccccc2)[C@H](c2ccccc2)N2[C@H]1[C@@H](C(=O)O)[C@]1(C(=O)Nc3ccccc31)[C@H]2c1ccc(O)cc1`, the composite z-score in test [1] is -0.585; in test [2] it was -0.0964; in [3], 0.133; in test [4], -1.31; in test [5], 0.0111; in test [6] it was 0.152. The composite z-score with Lefty1 was -0.634; in [8], -0.55; in test [10], 0.251; in test [15] it was -0.516; in [16], -0.0418; in the test with Torsin-1A (Homo sapiens) [17], 0.109. Further, the composite z-score was 1.45 with Torsin-1A (Homo sapiens) [18] and -0.429 in [19]. In addition, the z-score in test [7] was 0.226; in test [9] it was 0.002 (inactive); in test [11] it was 0.0915 (inactive); in [12] it was -0.0265 (inactive); in test [13], -0.0566 (inactive); in test [14], -0.763 (inactive).
